An excerpt weighted towards active compounds, which were near 9% of everything screened.
G9a block: blocks human histone lysine methyltransferase G9a. Q96KQ7. AID 504332. G9a H3K9 monomethylation, AlphaScreen, 2 h. Potency, µM (series often up to 102 µM), usual class: inhibitors. 8.8% of 350,000 active; note: nearly all actives have a fitted effect of over 75% in size
Target sequence (Q96KQ7 913-1193 limits assumed): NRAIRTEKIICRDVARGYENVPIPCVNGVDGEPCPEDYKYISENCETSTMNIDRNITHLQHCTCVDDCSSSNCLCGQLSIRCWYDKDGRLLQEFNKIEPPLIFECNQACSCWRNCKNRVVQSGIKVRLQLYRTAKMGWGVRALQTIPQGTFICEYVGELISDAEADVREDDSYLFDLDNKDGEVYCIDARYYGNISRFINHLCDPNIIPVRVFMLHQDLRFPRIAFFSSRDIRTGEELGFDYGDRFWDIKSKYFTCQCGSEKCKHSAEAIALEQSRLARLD
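AlphaScreen detection with an anti-monomethyl H3K9 antibody quantified product after a 2 h room-temperature reaction containing 500 nM biotinylated H3K9 peptide, 20 µM SAM and 20 nM enzyme, which had been preincubated 15 min with compound.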
HP1b binding inh: blocks HP1-beta chromodomain binding to methylated histone tails | AlphaScreen HP1-beta / biotin-H3K9me3 peptide binding | Potency, µM (titrated, usually from 114 µM), hits mostly inhibitors | 0.56% of 390,000 active | AID 540317; note: nearly all actives have a fitted effect of over 70% in size
Target sequence (P83916 whole entry, looked up): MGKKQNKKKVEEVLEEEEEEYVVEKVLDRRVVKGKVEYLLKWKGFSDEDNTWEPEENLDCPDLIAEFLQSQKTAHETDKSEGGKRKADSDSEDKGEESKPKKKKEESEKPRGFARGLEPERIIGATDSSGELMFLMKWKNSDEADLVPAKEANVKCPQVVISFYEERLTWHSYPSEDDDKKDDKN
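Compound inhibition of the preformed complex between 50 nM HP1-beta and 50 nM biotinylated H3K9me3 peptide was read by AlphaScreen. Buffer was PBS pH 7.4 with 0.01% Tween-20. Incubations ran 30 min at room temperature, with 10 ug/mL donor/acceptor beads.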
12-LOX inh: blocks human arachidonate 12S-lipoxygenase. Potency, µM (highest dose often 108 µM), actives largely listed as inhibitors. AID 1671190. purified 12hLO, xylenol orange hydroperoxide absorbance. 1.1% of 580,000 active
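Purified human 12hLO at 150 nM in 25 mM Hepes, 0.01% Triton X-100, pH 7.0, preincubated 15 min at room temperature with compound. Reaction started with 40 uM arachidonic acid, 30 min at room temperature. Hydroperoxide measured by Fe-xylenol orange, 573/405 nm absorbance ratio.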
BAZ2B block: blocks human BAZ2B | Q9UIF8 | AlphaScreen BAZ2B-H3K14Ac peptide displacement | Potency, µM (series often up to 114 µM), most hits filed as inhibitors | 4.4% of 360,000 active; note: nearly all actives have a fitted effect of over 60% in size
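Multi-concentration screen (max 110 uM) measuring displacement of acetylated histone H3 peptide from BAZ2B by AlphaScreen, using 50 nM protein, 50 nM peptide and 10 ug/mL streptavidin donor plus Ni-chelate acceptor beads.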
PLK1 PBD block: PLK1 (human) polo-box domain binding inhibition; 2.8% of 360,000 active; Plk1 PBD binding of FITC phosphopeptide, fluorescence polarization; Potency, µM, hits mostly inhibitors; P53350; note: series mostly up to about 57 µM; nearly all actives have a fitted effect of over 65% in size
JMJD2A Tudor: inhibitors of human JMJD2A Tudor domain; O75164; Potency, µM (top dose mostly 114 µM), hits mostly inhibitors; AID 504339; 4.4% of 390,000 active; AlphaScreen JMJD2A-Tudor / H3K4me3 peptide binding; note: nearly all actives have a fitted effect of over 50% in size
A number is an active result; i = inactive; ? = inconclusive; nt = no result given; [ ] = dose if it differs, or a comment. Calls come from the whole dose curve; as a rule, active = well fitted curve in the direction sought with a large enough effect; inconclusive = small, poorly fitted or top-dose-only effect, or another doubt; inactive = no such curve, though single readings can be large; an effect the other way counts as inactive or inconclusive.

SMILES	G9a block	HP1b binding inh	12-LOX inh	BAZ2B block	PLK1 PBD block	JMJD2A Tudor
CCOC(=O)CN1CC23C=CC(O2)C(C(=O)NCc2ccc(C)cc2)C3C1=O (configuration not stated)	35µM	i	i	i	i	i
COc1ccccc1-n1cc(-c2ccc(Cl)cc2)[nH]c1=O	56.2µM	i	i	?	i	i
COc1ccc(C=NNC(=O)CCCC(=O)NN=Cc2ccc(OC)c(O)c2)cc1O	nt	i	i	nt	i	i
NC(=O)c1c(NC(=S)Nc2ccccc2)sc2c1CCCC2	6.3µM	i	35µM	i	6.7µM	?
Cc1cccc(NC(=S)N2CCCC2)c1	nt	i	i	i	i	i
COc1cc(C)c(S(=O)(=O)N2CCCC2)cc1C(C)C	i	i	i	i	26.7µM	i
COCCCNC(=O)c1ccc(CS(=O)(=O)c2ccccc2C)o1	i	i	i	i	i	i
CC(=Nc1ccccc1)C1=C(O)CCCC1=O	?	i	i	i	i	25µM
CC(=O)N(/N=C/c1ccc(C)cc1)c1nc(CCl)cs1	17.8µM	i	?	i	i	i
O=C(O)C1Oc2cc3ccccc3cc2O1	44.7µM	?	i	i	?	?
COCC1CN(C(C)=O)CC12CCN(C(=O)c1ccsc1)CC2 (configuration not stated)	nt	nt	i	nt	nt	nt
Cc1cccc(C(=O)Oc2ccccc2C(=O)N2CCOCC2)c1	i	i	i	i	i	i
COc1ccc(C2=Nc3ccccc3NC(=O)C2N(CCc2cc(OC)cc(OC)c2)C(C)=O)cc1 (configuration not stated)	nt	nt	?	nt	i	nt
O=C(COc1cccc2ccccc12)Nc1cc(Cl)ccc1C(=O)O	i	i	?	i	21µM	i
CCc1ccc(-c2cc(C(=O)NCCCn3ccnc3)c3ccccc3n2)s1	i	nt	nt	i	nt	nt
COc1ccc(CNc2ncnc3cc(OC)c(OC)cc23)cc1OC	44.7µM	i	i	i	i	i
O=C(C[n+]1cc(-c2ccccc2)n2c1CCCCC2)c1ccc(Cl)cc1	i	i	i	i	i	i
Cc1ccc(S(=O)(=O)N2CCN(S(=O)(=O)c3ccccc3)C2c2ccc(N(C)C)cc2)cc1 (configuration not stated)	8.91µM	i	i	?	i	?
O=C(/C=C/c1cccs1)NC1CCCC1	i	i	i	i	i	i
CCCC(=O)Oc1ccc2c(C)cc(=O)oc2c1	i	i	i	i	i	i
CCN1CCN(CCCN(Cc2ccco2)C(=S)Nc2ccc(Cl)cc2)CC1	?	i	i	i	i	i
c1cncc(-c2nnc(SCc3nc4ccccc4[nH]3)o2)c1	i[12.7 µM]	i	i	i	i	i
CC(C)C1CC2=C(C(=O)OC(C)(C)O2)C(c2ccc(Cl)cc2)O1 (configuration not stated)	nt	nt	i	nt	i	nt
CCN(CCCNC(=O)CN1C(=O)COc2ccccc21)c1ccccc1	?	i	i	i	i	i
CCOC(=O)C1CCN(C(=O)CCc2nc3sc4c(c3c(=O)[nH]2)CCCC4)CC1	50µM	i	?	?	i	?
SMILES	G9a block	HP1b binding inh	12-LOX inh	BAZ2B block	PLK1 PBD block	JMJD2A Tudor
Cn1c(SCc2ccc(C#N)cc2)nnc1-c1cccc(Cl)c1	i	i	i	i	i	i
O=C(NCCN1CCOCC1)c1cc(-c2ccccc2Cl)on1	i	i	i	i	i	i
Cc1ccc(C)n1NC(=O)c1ccco1	40µM	i	i	i	i	i
NC(=O)c1nc[nH]c1C(=O)Nc1cccc(NC(=O)c2cccc(C(F)(F)F)c2)c1	nt	i	i	nt	i	i
CC(=O)c1ccc(N2CCN(S(=O)(=O)c3ccc4c(c3)NC(=O)CC(=O)N4)CC2)cc1	i	i	i	i	27µM	16µM
N#C/C(=C\c1coc2ccccc2c1=O)C(N)=S	1.8µM	?	?	?	12µM	i
O=C(NNC(=S)NC(=O)c1ccco1)c1ccc(F)cc1	?	i	i	i	i	i
COc1ccc(C)cc1NC(=O)C(Sc1nnc(Nc2cc(C)ccc2OC)s1)c1ccccc1 (configuration not stated)	3.5µM	i	i	i	i	?
O=c1[nH]c(=O)n(CCCc2ccccc2)cc1-c1ccccc1	nt	i	i	nt	i	i
c1ccc(-c2ccc(OCCOCCn3cncn3)cc2)cc1	?	?	?	50.1µM	i	31.6µM
CNC(=S)NNC(=O)c1ccc(=O)n(Cc2cccc(C(F)(F)F)c2)c1	i	i	i	i	3µM	?
CC(=O)Nc1cccc(NC(=O)C(=O)NCC(c2ccco2)N2CCc3ccccc32)c1 (configuration not stated)	50µM	?	i	50µM	i	56µM
CC(=O)C1=C(C)NC(SCC(N)=O)=C(C#N)C1c1sccc1C (configuration not stated)	i	i	i	i	i	?
CN(C(=O)COc1cccc(Br)c1)C1CCS(=O)(=O)C1 (configuration not stated)	i	i	i	i	i	i
O=c1[nH]c(=O)n(Cc2cccnc2)c2c1CN(Cc1ccccc1)CN2	nt	nt	i	nt	nt	nt
O=C(Cn1cnc2cc(F)ccc2c1=O)Nc1cc2c(cc1Cl)OCCO2	nt	nt	i	nt	nt	nt
COC(=O)c1c(C)[nH]c(O)c1C=Nc1ccc(C#N)cc1	17.8µM	i	i	100µM	i	?
O=C(Cc1c[nH]c2ccccc12)NCc1cccs1	i	i	i	i	i	i
COC(=O)C1=C(C)N(c2ccccc2)/C(=C/c2ccco2)C1=O	nt	i	i	i	i	i
O=C(Nc1nc(-c2ccccc2)cs1)c1ccc2c(c1)S(=O)(=O)c1ccccc1C2=O	i	i	i	i	i	i
COc1ccc2oc(C(=O)NCc3cc(OC)c(OC)cc3OC)c(C)c2c1	?	?	i	?	i	35µM
S=C(Nc1ccccc1)N1CCn2cccc2C1c1cccnc1 (configuration not stated)	?	i	i	i	i	?

Screening data: PubChem BioAssay, National Center for Advancing Translational Sciences (NCATS)
